Experimental findings from PubChem BioAssay (NCATS) are described below.

Records with an inconclusive call do not appear. The source made the active and inactive calls. The call rests on the fitted dose curve; in most records, active means well fitted curve in the direction sought with a large enough effect; inconclusive means small, poorly fitted or top-dose-only effect, or another doubt; inactive means no such curve, though single readings can be large; an effect the other way counts as inactive or inconclusive.

In assay [1] the target is Ubiquitin carboxyl-terminal hydrolase 1 (Homo sapiens) (UniProt O94782). Put plainly: Inhibitors of USP1/UAF1: Pilot qHTS (AID 504865). Further: nearly all actives have a fitted effect of over 35% in size. Further: potency means the concentration at half of the fitted maximal effect. In outline: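 In 50mM HEPES pH 7.8 containing 0.5mM EDTA, 1mM TCEP, 0.1 mg/ml BSA and 0.01% Tween-20, 1nM USP1/UAF1 is exposed to compound for 15 min, then Ub-Rho (150nM final) is added and fluorescence is read over time.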
Chain of Ubiquitin carboxyl-terminal hydrolase 1 (Homo sapiens) (O94782 whole entry, looked up): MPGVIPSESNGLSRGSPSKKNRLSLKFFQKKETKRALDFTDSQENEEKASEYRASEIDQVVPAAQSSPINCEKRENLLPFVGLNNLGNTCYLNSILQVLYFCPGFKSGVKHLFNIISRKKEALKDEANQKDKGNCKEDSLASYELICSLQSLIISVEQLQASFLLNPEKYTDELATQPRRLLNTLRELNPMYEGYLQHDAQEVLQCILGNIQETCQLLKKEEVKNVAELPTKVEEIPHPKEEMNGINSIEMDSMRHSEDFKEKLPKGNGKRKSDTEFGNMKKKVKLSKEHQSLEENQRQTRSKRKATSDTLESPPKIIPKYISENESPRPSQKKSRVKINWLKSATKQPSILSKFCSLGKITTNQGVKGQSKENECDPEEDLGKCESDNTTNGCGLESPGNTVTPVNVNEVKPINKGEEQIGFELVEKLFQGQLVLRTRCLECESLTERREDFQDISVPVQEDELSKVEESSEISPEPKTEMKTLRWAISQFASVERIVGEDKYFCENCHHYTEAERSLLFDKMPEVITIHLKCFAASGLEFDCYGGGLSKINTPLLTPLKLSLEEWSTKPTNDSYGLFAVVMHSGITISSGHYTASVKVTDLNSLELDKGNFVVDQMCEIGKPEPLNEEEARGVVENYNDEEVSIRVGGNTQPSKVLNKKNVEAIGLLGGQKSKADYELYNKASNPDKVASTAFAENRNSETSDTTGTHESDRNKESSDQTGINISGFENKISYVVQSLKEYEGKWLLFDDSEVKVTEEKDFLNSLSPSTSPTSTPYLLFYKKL
A general note: In qHTS, concentration-response curves come from the screen itself.

Assay [2] in a line: S16 Schwann cell viability assay (CellTiter-Glo assay) (AID 624031). Further: nearly all actives have a fitted effect of over 70% in size. In short, it runs like this: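 Untransfected S16 rat Schwann cells; compound 24 h, 37 °C/5% CO2; CellTiter-Glo ATP luminescence. % activity vs no-cell wells and DMSO controls (0%); concentration-effect curves classed by r2, response magnitude, activity.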
Background: ATP-based viability assays read luminescence as a measure of living cells.

Assay [3] deals with CP192. Put plainly: qHTS profiling for inhibitors of Plasmodium falciparum proliferation (AID 504749). Further: nearly all actives have a fitted effect of over 60% in size. Further: potency means the concentration at half of the fitted maximal effect. Particulars: P. falciparum in erythrocytes, SYBR Green DNA, 72 h; series mostly up to 28.7 µM. In short, it runs like this: (§1)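 SYBR Green fluorescence of parasite DNA, read after lysis and overnight dark incubation, measured growth over 72 h in erythrocyte culture at 0.3% parasitemia and 2.5% hematocrit. Data normalised to DMSO and 0.29 uM artemisinin, with plate-drift correction.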

Assay [4] concerns CP194. The assay is described as above. The settings on record: P. falciparum in erythrocytes, SYBR Green DNA, 72 h; series mostly up to 28.7 µM. In short, it runs like this:
as §1

Assay [5] relates to CP201. The description is as above. Particulars: P. falciparum in erythrocytes, SYBR Green DNA, 72 h; series mostly up to 28.7 µM. In outline: as §1
Assay [6] has as its system CP203. Described as above. The settings on record: P. falciparum in erythrocytes, SYBR Green DNA, 72 h; series mostly up to 28.7 µM. In short, it runs like this: as §1
Assay [7] deals with CP211. Described as above. The settings on record: P. falciparum in erythrocytes, SYBR Green DNA, 72 h; series mostly up to 28.7 µM. In outline: as §1
Assay [8] has as its system CP260. The assay is described as above. Particulars: P. falciparum in erythrocytes, SYBR Green DNA, 72 h; series mostly up to 28.7 µM. In outline: as §1
Assay [9] has as its system CP262. The description is as above. The settings on record: P. falciparum in erythrocytes, SYBR Green DNA, 72 h; series mostly up to 28.7 µM. In short, it runs like this: as §1
For assay [10], the system named is CP315. Described as above. Particulars: P. falciparum in erythrocytes, SYBR Green DNA, 72 h; series mostly up to 28.7 µM. In outline:
as §1

Assay [11] has as its system DFO2036. Described as above. The settings on record: P. falciparum in erythrocytes, SYBR Green DNA, 72 h; series mostly up to 28.7 µM. In outline:
as §1

In assay [12] the test system is DIV14. The assay is described as above. The settings on record: P. falciparum in erythrocytes, SYBR Green DNA, 72 h; series mostly up to 28.7 µM. In outline:
as §1

The test system of assay [13] is DIV30. Described as above. The settings on record: P. falciparum in erythrocytes, SYBR Green DNA, 72 h; series mostly up to 28.7 µM. In outline:
as §1

The subject of assay [14] is Dd2. Described as above. Particulars: P. falciparum in erythrocytes, SYBR Green DNA, 72 h; series mostly up to 28.7 µM. In short, it runs like this: as §1
The subject of assay [15] is GB4. Described as above. The settings on record: P. falciparum in erythrocytes, SYBR Green DNA, 72 h; series mostly up to 28.7 µM. In short, it runs like this: as §1
Assay [16] concerns ICS. The description is as above. The settings on record: P. falciparum in erythrocytes, SYBR Green DNA, 72 h; series mostly up to 28.7 µM. In outline: as §1
Assay [17] deals with P94_40. The description is as above. The settings on record: P. falciparum in erythrocytes, SYBR Green DNA, 72 h; series mostly up to 28.7 µM. In short, it runs like this:
as §1

The test system of assay [18] is PAD. The assay is described as above. Particulars: P. falciparum in erythrocytes, SYBR Green DNA, 72 h; series mostly up to 28.7 µM. In short, it runs like this:
as §1

Assay [19] has as its system PC15. Described as above. The settings on record: P. falciparum in erythrocytes, SYBR Green DNA, 72 h; series mostly up to 28.7 µM. In short, it runs like this:
as §1

Assay [20] has as its system CP297. Described as above. Particulars: P. falciparum in erythrocytes, SYBR Green DNA, 72 h; series mostly up to 28.7 µM. In outline:
as §1

In the case of `CC1(C)[C@@H](C=C(Cl)Cl)[C@@H]1C(=O)OCc1c(F)c(F)cc(F)c1F`, the Potency result in [1], in assay [2], in assay [3], in assay [4], in assay [5] and in [6] was “inactive” throughout. Further, the Potency result in assay [7], in [8], in [9], in assay [10], in [11] and in assay [12] was “inactive” each time. Moreover, the Potency result in [13], in [14], in assay [15], in assay [16], in assay [17] and in assay [18] was “inactive” throughout. The Potency entry in assay [19] is “inactive”.
For the compound `CCCC(C)C1(CC)C(=O)NC(=S)NC1=O` (stereo not drawn), the Potency entry in assay [2], in assay [4], in assay [5], in assay [6], in assay [7] and in [8] was “inactive” throughout. Further, the Potency entry in [9], in assay [20], in [10], in assay [11], in assay [12] and in [13] was “inactive” throughout. The Potency entry in [14], in [15], in [16], in [17], in assay [18] and in assay [19] was “inactive” each time.
Take `CC(CO)NC(=O)C1C=C2c3cccc4[nH]cc(c34)CC2N(C)C1` (stereo not drawn): the Potency result in assay [1], in assay [2], in assay [3], in assay [4], in [5] and in assay [6] was “inactive” each time. The Potency result in assay [7], in assay [8], in [9], in [20], in assay [10] and in assay [11] was “inactive” each time. Also, the Potency entry in assay [13], in assay [14], in assay [15], in assay [16], in [17] and in assay [18] was “inactive” throughout. The Potency result in assay [19] is “inactive”.
Consider `C[C@@H]1CC[C@H]2[C@@H](C)C(=O)O[C@@H]3OC4(C)CC[C@@H]1C32OO4` (stereo partly drawn), for which the Potency entry in assay [1] is “inactive”. The Potency was 0.0169 µM (active) in assay [3]; 0.0169 µM (active) in [4]; 0.0301 µM (active) in [5]; 0.0135 µM (active) in [6]; 0.0169 µM (active) in assay [7]; 0.01 µM (active) in assay [8]. Further, the Potency was 0.0135 µM (active) in assay [9]; 0.0151 µM (active) in [20]; 0.0239 µM (active) in assay [10]; 0.0071 µM (active) in [11]; 0.0076 µM (active) in [12]; 0.0085 µM (active) in assay [13]. In addition, the Potency in assay [14] is 0.0063 µM (active); in [15] it was 0.0067 µM (active); in assay [16] it was 0.0025 µM (active); in assay [17], 0.0028 µM (active); in assay [18], 0.0071 µM (active); in assay [19], 0.01 µM (active).
Take `C#CC1(O)C=CC2C3CCC4=CC(=O)CCC4C3CCC21CC` (stereo not drawn): the Potency entry in assay [1], in [2] and in assay [14] was “inactive” in each case. The figures for the Potency in [12] and in assay [19] were 6.75 µM (active) and 11.2 µM (active), respectively.
Consider `NC(Cc1ccc(Oc2cc(I)c(O)c(I)c2)c(I)c1)C(=O)O` (stereo not drawn), for which the Potency in assay [1] is 79.4 µM (active). The Potency entry in [2], in assay [3], in assay [4], in [5], in [6] and in assay [7] was “inactive” throughout. In addition, the Potency result in assay [8], in [9], in assay [20], in assay [10], in [12] and in assay [13] was “inactive” throughout. Besides, the Potency result in [14], in assay [15], in assay [16], in assay [18] and in assay [19] was “inactive” throughout.
In the case of `COC(C(=O)C(O)C(C)O)C1Cc2cc3cc(OC4CC(OC5CC(O)C(OC)C(C)O5)C(OC(C)=O)C(C)O4)c(C)c(O)c3c(O)c2C(=O)C1OC1CC(OC2CC(OC3CC(C)(O)C(OC(C)=O)C(C)O3)C(O)C(C)O2)C(O)C(C)O1` (stereo not drawn), the Potency result in assay [2] is “inactive”. Also, the Potency in assay [3] is 4.26 µM (active); in [4], 6.75 µM (active); in assay [5] it was 15.1 µM (active); in assay [6], 4.78 µM (active); in assay [8], 0.126 µM (active); in assay [9], 3.38 µM (active). Besides, the Potency in [20] was 4.26 µM (active); in [11], 1 µM (active); in assay [12], 2.39 µM (active); in assay [14], 0.178 µM (active); in assay [15], 2.13 µM (active); in [16], 0.112 µM (active). In addition, the Potency in [17] was 0.708 µM (active); in assay [18], 0.891 µM (active); in [19], 2.24 µM (active).
`CCOC(=O)/C=C(C)/C=C/CC(C)CCCC(C)C` (stereo not drawn): the Potency result in assay [1], in [2], in [3], in assay [4], in [5] and in assay [6] was “inactive” in each case. The Potency entry in assay [7], in [8], in assay [9], in [20], in assay [10] and in [11] was “inactive” each time. For the same compound, the Potency result in assay [12], in assay [13], in assay [14], in assay [15], in assay [16] and in [17] was “inactive” throughout. Further, the Potency result in assay [18] and in [19] was “inactive” each time.
As for `CC1(C)S[C@@H]2[C@H](N)C(=O)N2C1C(=O)O` (stereo partly drawn), the Potency entry in [1], in [2], in [3], in assay [4], in [5] and in [6] was “inactive” throughout. In addition, the Potency result in [7], in [8], in assay [9], in assay [20], in assay [10] and in assay [11] was “inactive” in each case. The Potency entry in [12], in [13], in assay [14], in assay [15], in assay [16] and in assay [17] was “inactive” in each case. Further, the Potency entry in assay [18] and in assay [19] was “inactive” in each case.
For `CCCCCCC(=O)O[C@H]1CC[C@H]2[C@@H]3CCC4CC(=O)C=C(C)[C@]4(C)[C@H]3CC[C@]12C` (stereo partly drawn), the Potency result in assay [2], in assay [3], in [4], in assay [5], in assay [6] and in assay [7] was “inactive” in each case. In addition, the Potency result in assay [9], in [20], in assay [10], in assay [11], in assay [12] and in assay [13] was “inactive” each time. The Potency entry in assay [15], in [17] and in assay [18] was “inactive” each time. Further, in assay [16], the Potency was 10 µM (active).
Consider `C=C1CC2C(CC[C@]3(C)C(=O)CCC23)[C@]2(C)C=CC(=O)C=C12` (stereo partly drawn), for which the Potency entry in assay [1], in [2], in assay [3], in [4], in assay [5] and in assay [6] was “inactive” throughout. Also, the Potency result in assay [7], in assay [9], in assay [20], in [10], in assay [11] and in [12] was “inactive” in each case. In addition, the Potency entry in assay [13], in assay [14], in [15], in [16], in assay [17] and in assay [18] was “inactive” each time. Also, the Potency result in [19] is “inactive”.
Consider `C[C@H](N)Cc1ccccc1`, for which the Potency result in assay [1], in assay [2], in assay [3], in assay [4], in [5] and in [6] was “inactive” throughout. For the same compound, the Potency result in assay [7], in assay [8], in assay [9], in assay [20], in assay [10] and in [11] was “inactive” each time. In addition, the Potency result in assay [13], in assay [14], in assay [15], in assay [16], in [17] and in assay [18] was “inactive” throughout. For the same compound, the Potency result in [19] is “inactive”.
